± gives the standard deviation.

In the assay the test system is OVCAR-3-derived ovarian cancer stem-like cells (spheroids). The assay can be described thus: cell growth relative to untreated control; higher = more growth (less inhibition). The following applies: 2.29 µM; 96 h. Put shortly:
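Viability of stem-like cells from OVCAR-3 spheroids was assessed with TOX8 resazurin fluorescence at ex 560/em 590 nm. The cells had been trypsin-dissociated, seeded at 50,000 cells/mL in stem cell medium in ultra-low attachment 96-well plates and preincubated 24 h, then treated with compounds at 2.29 uM for 96 h at 37°C, 5% CO2, in 4 replicate wells, with fluorescence read after 4 h. Results were converted to percent growth against untreated wells after blank subtraction and Grubbs outlier removal.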
`Cc1cc(Cl)cc2c1NC(=O)C2(O)C(C(=O)c1ccccc1)c1ccccc1` (centres undefined): the cell growth came out at 94.9 ± 12%.

`Nc1ncnc2c([C@@H]3O[C@H](CO)[C@@H](O)[C@H]3O)c[nH]c12`: the cell growth is 127 ± 35%.

Turning to `NC1=NCN([C@@H]2O[C@H](CO)[C@@H](O)[C@H]2O)C(=O)N1`, the cell growth was 85.8 ± 11%.

Take `Cc1cccc(Cl)c1NC(=O)/C=C/c1ccccc1`: the cell growth came to 102 ± 14%.

Take `Cc1c2c(cc3c1[nH]c1ccccc13)C=NCC2`: the cell growth turned out to be 227 ± 75%.

The molecule `COc1ccc(C2C(C)C(=O)C(C)C(c3ccc(OC)cc3)N2N=O)cc1` (centres undefined) returned a cell growth of 110 ± 23%.

As to `Cc1cc2cc3cc(C)c(N)cc3nc2cc1N`, the cell growth was determined as 40.2 ± 5.5%.

Take `O=C1NC(c2cccc3ccccc23)Nc2ccc(Cl)cc21` (centres undefined): the cell growth worked out at 99.5 ± 9.1%.

As to `C=CCOC1OC(CO[Si](C)(C)C(C)(C)C)C(OCc2ccccc2)C(OCc2ccccc2)C1OCc1ccccc1` (centres undefined), the cell growth was found to be 116 ± 18%.

For `OC(CBr)C(O)C(O)C(O)CBr` (centres undefined), the cell growth worked out at 11.6 ± 4%.

Regarding `O=C1C(=O)c2ccccc2C(O)=C1CCCc1ccc(Oc2ccccc2)cc1`, the cell growth was 87.1 ± 37%.

Molecule `CN(C)CCOc1ccc(I)cc1Cc1ccccc1` registered a cell growth of 74.4 ± 31%.

In the case of `COC(=O)Nc1nc2ccc(Br)cc2[nH]1`, the cell growth is 107 ± 23%.

Molecule `CC12CC(Br)(Br)C(=O)C3C1CCCC32` gave a cell growth of 159 ± 19%.

On to `C/C(=N\NC(=S)N1CCN(C2CCCCCC2)CC1)c1ccccn1`, for which the cell growth amounted to 14.7 ± 7.5%.

As to `O=C([O-])c1cc(I)cc(I)c1O.O=C([O-])c1cc(I)cc(I)c1O.[Mn+2]`, the cell growth was 77.4 ± 10%.

Take `OCCNCN(CNCCO)c1nc(N(CNCCO)CNCCO)nc(N(CNCCO)CNCCO)n1`: the cell growth was determined as 126 ± 24%.

`COc1ccc(OC)c2nc3c(C(=O)NCCN(C)C)cccc3nc12` gave a cell growth of 119 ± 27%.

Turning to `CCOC(=O)Nc1cc2c(c(N)n1)N=C(c1ccccc1)CN2`, the cell growth was determined as 89.9 ± 15%.

Regarding `COc1cc2cc3c4cc(OC)c(OC)cc4cc[n+]3c(C)c2cc1OC.O=C(O)CS(=O)(=O)[O-]`, the cell growth amounted to 53.7 ± 9.7%.

For `COC(C(=O)C(O)C(C)O)C1Cc2cc3cc(OC4CC(OC5CC(O)C(O)C(C)O5)C(O)C(C)O4)c(C)c(O)c3c(O)c2C(=O)C1OC1CC(OC2CC(OC3CC(O)C(OC)C(C)O3)C(O)C(C)O2)C(O)C(C)O1` (centres undefined), the cell growth came out at 54.3 ± 53%.

The molecule `Cc1c2ccncc2c(C)c2c1sc1ccccc12` came in with a cell growth of 120 ± 13%.

As for `Cc1cc(O)c2c(c1)C(=O)c1cc(O)cc(O)c1C2=O`, the cell growth came to 107 ± 17%.

`CC1=C/C(=N\OCC(=O)O)CC(c2ccc(C(C)C)cc2)C1` (centres undefined) registered a cell growth of 12.4 ± 5%.

`CCN(CC)CCOC(=O)Cc1cccc2c(=O)cc(-c3ccccc3)oc12`: the cell growth was 91.6 ± 23%.

Molecule `CC1=CC(=O)c2cccc(NC3=NCCO3)c21` registered a cell growth of 92.8 ± 25%.

Take `Cc1cc2nc(C=C(C(F)(F)F)C(F)(F)F)oc2cc1C`: the cell growth was 130 ± 36%.

As for `Oc1[nH]c2ccccc2c1N=Nc1c(F)c(F)c(F)c(F)c1F`, the cell growth was found to be 100 ± 13%.

For the molecule `O/N=C(\CC(O)(C(F)(F)F)C(F)(F)F)c1cccc(Cl)c1`, the cell growth was determined as 87.8 ± 16%.

Molecule `C=C(C)[C@@H]1CC[C@]2(C)CC[C@]3(C)[C@H](CC[C@@H]4[C@@]5(C)CC[C@H](O)C(C)(C)[C@@H]5CC[C@]43C)[C@@H]12` registered a cell growth of 121 ± 19%.

As for `CC1(C)C(O)OC(O)C1(C)C` (centres undefined), the cell growth was determined as 9.3 ± 2%.

`CN(C)c1ccc(C=c2c3ccccc3n3c2cc(-c2ccc(Cl)cc2)[n+]3C)cc1`: the cell growth is 39.7 ± 12%.

`COc1cc(/C=C(\C)c2ccc3c(c2)OCO3)cc(OC)c1OC` showed a cell growth of 162 ± 21%.

As to `S=c1nc[nH]c2nc[nH]c12`, the cell growth was 95.2 ± 8.4%.

For `Nc1ncnc2c1ncn2[C@@H]1O[C@H](CO)C[C@H]1O`, the cell growth was found to be 89.8 ± 18%.

`CC(=O)OCc1cc(=O)n(C)c2c3c4c(cc12)c(C)cc(=O)n4CO3` yielded a cell growth of 95.1 ± 21%.

Turning to `CCCCCCCCCCCCCCCCCCOP(=O)([O-])OCC[N+](C)(C)C`, the cell growth was determined as 51.1 ± 16%.

`[N-]=[N+]=NC1=NNC2(C(=O)N1)c1ccccc1-c1ccccc12`: the cell growth came to 99.3 ± 38%.

`O=C1CCC(c2ccccc2)=NN1c1nc2ccccc2s1` showed a cell growth of 39.3 ± 10%.

The values above are taken from the supplement of paper PMC3484114.
